Our source for the growth values is PubChem BioAssay (NCI).

The panel holds about 83,000 compounds, 20% with a hit somewhere; the sample as a whole holds those more often.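 Cells were grown in 96-well plates and exposed to the test compound at a single concentration for 48 hours; results are reported as percent growth, with values below 10 considered active.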 Values without a mark were called inactive. Active and inactive are the calls of the source.

Holding throughout (assay): NCI-60 one-dose screen, 48 h (100 = growth as untreated, 0 = no growth, -100 = all killed)
Common to all, as to conditions: 10 µM unless noted

Test [1] relates to HCT-15 colon.
Test [2] concerns HT29 colon.
Test [3] concerns SNB-75 CNS.
Test [4] deals with SNB-19 CNS.
Test [5] has as its system U251 CNS.
Test [6] relates to PC-3 prostate.
In test [7] the test system is SK-MEL-5 melanoma.
In test [8] the test system is UACC-62 melanoma.
Test [9] has as its system LOX IMVI melanoma.
Test [10] deals with SK-MEL-28 melanoma.
Test [11] concerns SK-MEL-2 melanoma.
The subject of test [12] is EKVX NSCLC.
Test [13] has as its system SN12C renal.
Test [14] relates to UO-31 renal.
The test system of test [15] is TK-10 renal.
Test [16] relates to ACHN renal.
Test [17] concerns CAKI-1 renal.
The test system of test [18] is A498 renal.
For test [19], the system named is CCRF-CEM leukemia.
Test [20] deals with MOLT-4 leukemia.

For `N=c1c2ccccc2nc2n1CCCCC2`, the growth in test [1] is 110%; in test [2], 110%; in [3] it was 99.7%; in test [4], 103%; in test [5] it was 101%; in test [6] it was 116%. Further, the growth in test [7] was 100%; in [8], 106%; in test [9], 106%; in test [10], 103%; in test [11], 114%; in test [12] it was 103%. Moreover, the growth is 104% in test [13]; 89.7% in test [14]; 123% in test [15]; 105% in [16]; 95.1% in test [17]; 121% in test [18]. In addition, the growth in test [19] is 92.9%; in [20], 117%.

Turning to `O=c1[nH]c(-c2ccccn2)nc2sc3c(c12)CCCCC3`, the growth in test [1] is 34.3%; in test [2] it was 36.9%; in test [3] it was 80.9%; in test [4] it was 46.1%; in test [5], 17.1%; in test [6], 44.2%. Moreover, the growth in [7] was 44.5%; in [8], 20.2%; in test [9], 8.61% (active); in test [10], 45.2%; in [11], 74.4%; in test [12], 32.8%. Also, the growth in test [13] was 51.2%; in test [14], 32.6%; in test [15] it was 49.5%; in test [16], 36.2%; in test [17], 38.5%; in test [18], 59.4%. Further, the growth in test [19] was 26.7%; in test [20], 32.1%.

As to `C[C@]12C[C@@H](c3ccoc3)OC(=O)[C@@H]1CC[C@]1(C)[C@@H]2CC[C@@H](O)[C@]1(C)O`, the growth in test [1] was 85.4%; in test [2], 68.3%; in test [3] it was 62.3%; in test [4] it was 76.5%; in test [5], 66.5%; in test [6], 60.5%. Besides, the growth in test [7] is 76.2%; in test [8], 76.1%; in test [9], 70.5%; in test [10], 94.1%; in [11], 74.7%; in test [12], 57.5%. In addition, the growth in test [13] was 64.1%; in test [14] it was 75.5%; in test [15], 65%; in test [16], 76.1%; in test [17], 88.2%; in [18], 19.8%. The growth in test [19] is 69.3%; in test [20] it was 67.3%.

Turning to `CC(C)Oc1nc2c(c(=O)n(C)c(=O)n2C)n1C`, the growth in test [1] was 106%; in [2] it was 96.6%; in test [3] it was 88%; in test [4] it was 96.4%; in test [5], 99.7%; in test [6], 90.7%. Also, the growth is 104% in [7]; 96.5% in [8]; 98.9% in test [9]; 105% in test [10]; 107% in [11]; 103% in [12]. The growth is 108% in test [13]; 91.3% in test [14]; 95.3% in test [15]; 101% in test [16]; 100% in [17]; 106% in test [18]. Also, the values for the growth in test [19] and in test [20] were 95.3% and 94.4%, respectively.

For the molecule `O=C1c2cc3c(cc2-c2c1c1cc(Cl)c(Cl)cc1c(=O)n2CCCn1ccnc1)OCO3`, the growth in test [1] is 13%; in test [2], -8.33% (active); in test [3], 9.95% (active); in test [4], 13.4%; in test [5], -9.41% (active); in [6] it was 25.3%. For the same molecule, the growth was -9.98% (active) in test [7]; -38.1% (active) in [8]; -53.6% (active) in test [9]; 44.3% in test [10]; 22.7% in [11]; 35.7% in test [12]. Besides, the growth was -4.67% (active) in [13]; 1.1% (active) in [14]; 34.3% in test [15]; -6.04% (active) in [16]; 11.9% in test [17]; -29.9% (active) in [18]. The growth in test [19] is 2.94% (active); in test [20], -24.9% (active).

Take `CNCCCn1c2c(c3ccc([N+](=O)[O-])cc3c1=O)C(=O)c1cc(OC)cnc1-2`: the growth in test [1] was -27.5% (active); in test [2], -19.2% (active); in test [3] it was -26.5% (active); in test [4], 2.67% (active); in [5] it was -61.1% (active); in [6] it was 2.02% (active). Also, the growth was -98.8% (active) in test [7]; -77.1% (active) in test [8]; -89% (active) in test [9]; -67% (active) in [10]; -43.9% (active) in test [11]; 4.21% (active) in test [12]. Moreover, the growth is -29.7% (active) in test [13]; -78.4% (active) in test [14]; -23.9% (active) in test [15]; -65.2% (active) in test [16]; -83.4% (active) in test [17]; -97% (active) in [18]. Further, the values for the growth in [19] and in test [20] were -31.9% (active) and -10.9% (active), respectively.

On to `CNc1nc(C)c(-c2nc(Nc3cccc(S(N)(=O)=O)c3)ncc2F)s1`, for which the growth in test [1] was 1.76% (active); in test [2] it was 0.997% (active); in test [3], -19.2% (active); in test [4], 7.87% (active); in test [5], 4.31% (active); in [6], 11.7%. Also, the growth in [7] was -23.3% (active); in test [8], -48.6% (active); in test [9] it was 0.394% (active); in test [10] it was -38% (active); in [11], -50.9% (active); in test [12] it was 4.38% (active). The growth was -17.2% (active) in test [13]; 1.38% (active) in test [14]; -2.07% (active) in test [15]; 2.7% (active) in [16]; 14.8% in test [17]; -38.8% (active) in [18]. Moreover, the growth was -2.73% (active) in [19] and -26.9% (active) in test [20].

On to `C/C(=C(/c1ccc(O)cc1)c1ccc(OCCN2CCCC2)cc1)c1ccccc1`, for which the growth is 34.6% in [1]; -10.7% (active) in [2]; 46.1% in test [3]; 73.5% in [4]; 35.1% in test [5]; 48.1% in test [6]. The growth was -65.8% (active) in test [7]; -29.3% (active) in [8]; -50.2% (active) in test [9]; -40.8% (active) in [10]; 63.1% in [11]; 62.5% in test [12]. Besides, the growth in test [13] is 72.4%; in test [14], 55.3%; in [15], 79.6%; in test [16], 68.5%; in test [17], 65.1%; in [18], 80.5%. The results for the growth in test [19] and in test [20] were 60.7% and -1.64% (active), respectively.
